Screening results: PubChem, The Scripps Research Institute Molecular Screening Center
MsrA inh – inhibits bovine methionine sulfoxide reductase A; purified bovine MsrA, absorbance read-out; inhibition, % at 15.5 µM; hit rate 0.75% among 360,000; in the data active means inhibition above about 4.5%;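 further: 0% = vehicle wells with enzyme and 100% = reference inhibitor wells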
PG9 Ab binder – PG9 antibody binding by small molecule; TR-FRET gp120-PG9 antibody binding; inhibition, % at 6.7 µM; hit rate 0.43% among 360,000; in the data active means inhibition above about 8.5%
bovine MsrA act – bovine methionine sulfoxide reductase A activation; hit rate 0.3% among 360,000; purified bovine MsrA, absorbance read-out; activation, % at 10.6 µM; in the data active means activation above about 7.5%;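 further: 0% = vehicle and 100% = reference activator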
rCAG binder – r(CAG) repeat RNA binding; hit rate 1.3% among 370,000; TO-PRO-1 dye displacement fluorescence; inhibition, % at 3 µM;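 active means inhibition above the plate cutoff, the mean of all test compounds on that plate plus 3 SD, cut at about 35% in these data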;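 further: 0% = DMSO alone and 100% = 100 µM mitoxantrone as full dye displacement; higher means more dye released from RNA so lower well fluorescence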
HGIII-sPLA2 inh – Inhibits HGIII-sPLA2 liposome hydrolysis, primary screen | Q9NZ20 | QFRET BODIPY PC-A2 liposome hydrolysis, fluorescence | inhibition, % at 12.2 µM | hit rate 0.56% among 370,000 | AID 743126;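 active means inhibition above mean plus 3 SD of compounds lying within the high and low control bounds, cut at about 19% in these data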;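 further: 0% = median of test compound wells and 100% = no enzyme DMSO wells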
Target sequence (Q9NZ20 whole entry, looked up): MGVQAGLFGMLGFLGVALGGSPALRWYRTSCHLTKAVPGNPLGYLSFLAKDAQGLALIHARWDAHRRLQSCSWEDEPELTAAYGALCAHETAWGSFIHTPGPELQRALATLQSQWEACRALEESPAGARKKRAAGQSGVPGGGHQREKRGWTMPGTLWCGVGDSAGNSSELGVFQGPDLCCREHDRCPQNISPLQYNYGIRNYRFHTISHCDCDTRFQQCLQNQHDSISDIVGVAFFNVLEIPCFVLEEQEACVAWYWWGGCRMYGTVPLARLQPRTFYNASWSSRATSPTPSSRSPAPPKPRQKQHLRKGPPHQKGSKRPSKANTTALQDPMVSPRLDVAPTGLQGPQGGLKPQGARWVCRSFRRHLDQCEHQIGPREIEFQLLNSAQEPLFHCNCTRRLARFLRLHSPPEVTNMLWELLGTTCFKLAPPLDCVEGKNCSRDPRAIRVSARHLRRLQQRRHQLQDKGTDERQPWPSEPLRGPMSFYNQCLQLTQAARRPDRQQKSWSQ
rCAG binder conf – r(CAG) RNA repeat binding, confirmation. TO-PRO-1 dye displacement fluorescence. shares compounds with rCAG binder. AID 652065. hit rate 70% among 4,300. inhibition, % at 3 µM;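 active means inhibition above a per-plate cutoff, the mean inhibition of sample wells plus 3 SD, cut at about 35% in these data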;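 further: loss of TO-PRO-1 fluorescence as compound displaces dye from 1x1 AA loop RNA; 0% = DMSO only wells and 100% = 100 µM mitoxantrone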
dCAG dye counter – counter-screen for rCAG RNA binders: DNA CAG dye complex inhibitors; AID 652068; d(CAG) DNA oligo TO-PRO-1 dye displacement, fluorescence; hit rate 94% among 4,300; shares compounds with rCAG binder; inhibition, % at 3 µM;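 active means inhibition above its plate's cutoff, the mean test-well inhibition plus 3 SD, cut at about 4.8% in these data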;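 further: 0% = DNA dye mix with DMSO and 100% = 100 µM mitoxantrone; hits displace the dye from DNA and so lower well fluorescence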
DNA CAG DR – counter-screen for rCAG binders: inhibitors of DNA CAG TO-PRO-1 complex; shares compounds with rCAG binder; DNA CAG/GTC duplex TO-PRO-1 dye displacement fluorescence; IC50, µM; hit rate 20% among 250; in the data active means IC50 below about 10 µM
* = called active by the depositor; i = inactive; . = not tested or not shown. Sampled rows, rich in hits. Any-hit rate of the full collection: about 3.2%.

SMILES	MsrA inh	PG9 Ab binder	bovine MsrA act	rCAG binder	HGIII-sPLA2 inh	rCAG binder conf	dCAG dye counter	others
CN(C)c1ccc(/C=C(/NC(=O)c2ccccc2)C(=O)N/N=C/c2ccc([N+](=O)[O-])c(O)c2)cc1	3.9	-10.6	-6.9	67.0*	-17.1	61.8*	26.3*
O=C(O)c1cccc(-n2cccc2/C=C2/NC(=O)N(c3ccc(Cl)cc3)C2=O)c1	0.8	-2.2	-6.0	71.8*	-15.7	69.3*	30.0*
C=CCc1cc(/C=C2/NC(=S)NC2=O)cc(OC)c1O	1.7	-5.7	-10.3	8.5	-5.3	.	.
O=C(O)CCn1cc(/C=C2\NC(=S)N(c3ccccc3)C2=O)c(-c2ccc(Br)cc2)n1	1.3	-1.7	-7.9	41.0*	-3.0	38.8*	9.4*
COCCCn1c(=O)/c(=C/c2ccccc2OC(F)F)s/c1=C(\C#N)C(=O)NCCOC	1.0	0.0	-6.0	1.9	1.4	.	.
N#Cc1c(SCC(=O)O)nc(N2CCCCC2)c2c1CCCC2	2.6	-0.2	-3.1	34.6*	-9.9	26.8	7.1*
O=C(O)C(c1ccccc1)N1C(=O)/C(=C\c2ccc(O)c(O)c2)SC1=S (stereo not given)	1.7	-7.7	-3.8	41.7*	-29.8	53.1*	21.6*
N#Cc1ccc(C(=O)NC(=S)NC2CCCCC2)cc1	0.8	1.0	-0.2	2.5	18.5	.	.
O=C(O)c1ccccc1NS(=O)(=O)c1cccc(NS(=O)(=O)c2cc(Br)ccc2Br)c1	-0.7	-0.9	-2.2	68.9*	-62.0	61.1*	22.5*
COC(=O)[C@]12C[C@H](CC(=O)NCCCN3CCCC3=O)C(=O)N(Cc3cccc4ccccc34)C1=C[C@H](C1CCCC1)O[C@@H]2C	.	.	.	4.2	-21.4	.	.
Cc1cc(OCc2nn[nH]n2)c2c(C)c(Cc3ccccc3)c(=O)oc2c1	2.5	-0.3	-2.7	49.7*	-29.0	50.3*	12.7*
Nn1c(SCC(=O)N2CCOCC2)nnc1-c1cc(-c2ccc(F)cc2)n[nH]1	.	.	.	1.9	-2.3	.	.
CCOC(=O)/C(C#N)=C/c1ccc(OC)c(OC)c1	0.9	-1.6	-2.2	-0.3	-0.1	.	.
COc1ccc2oc(/C=C/N(C)C)c(C(=O)c3ccc(Cl)cc3)c2c1	0.8	0.3	-9.8	39.5*	1.7	10.6	9.7*
COC(=O)c1cccc(N2CCCC2=O)c1	1.1	-0.6	-4.8	-2.4	3.8	.	.
CC(C)C[C@H](NC1(C(=O)NC2CCCCC2)CCN(C)CC1)C(=O)NCC(c1ccccc1)c1ccccc1	.	.	.	.	1.7	.	.
Cc1cc(NC(=O)CC#N)n(-c2ccccc2)n1	-0.3	-1.1	-2.6	-1.2	-13.8	.	.
C=CCc1cc(/C=C2/NC(=O)N(CC)C2=O)cc(OCC)c1OCc1ccc(C(=O)O)cc1	4.5	-0.8	-9.4	42.8*	-6.6	40.9*	10.1*
O=C1c2ccccc2C2Cc3nnccc3CN12 (stereo not given)	0.9	0.2	.	5.2	-6.4	.	.
O=C(O)C1=CCC(c2ccc(Cl)c(Cl)c2)N(S(=O)(=O)c2ccc(F)cc2)C1c1cccc(F)c1 (stereo not given)	-0.3	-0.2	.	71.6*	-25.7	67.6*	26.2*
COc1ccccc1Cc1c(-c2ccccc2)nc2c(C)cc(Br)cn12	-0.1	1.3	-0.9	17.6	-3.6	.	.
O=c1[nH]n(-c2cccc3cccnc23)c(=O)c2ccccc12	0.4	-0.7	-0.4	-3.0	1.8	.	.
CC(OC(=O)C1=Cc2ccccc2OC1)C(=O)NCC1CCCO1 (stereo not given)	0.4	-1.4	-0.6	71.2*	-20.7	78.1*	44.0*
Cc1ccc(OCc2nnc(SCC(=O)Nc3ccc(S(=O)(=O)Nc4cc(C)nc(C)n4)cc3)n2Cc2ccco2)cc1	.	.	.	37.8*	-28.2	46.8*	13.1*
CCc1cc2ccc(C)cc2nc1SCC(=O)Nc1cc(OC)c(OC)cc1C(=O)O	1.4	1.9	-8.9	44.9*	-4.9	75.6*	28.3*	DNA CAG DR=i
CCn1c(=O)n2n(c1=O)[C@]1(C=C(C)C2)CN(Cc2ccc(OC)cc2OC)C(NC(=O)c2ccccc2)=N1	.	.	.	.	17.7	.	.
